# Screening results as filed in PubChem BioAssay.
# ATXN viability = reduces viability in counter-screen for ATXN expression inhibitors. S2 cells (HEK-293 line with an ATXN2-luciferase reporter) viability, CellTiter-Fluor protease fluorescence, 24 h. Potency, µM (highest dose often 56.7 µM), hits mostly cytotoxic. 0.49% of 400,000 active. AID 651635; note: nearly all actives have a fitted effect of over 40% in size
# TGFb inhibitor = blocks TGF-b signaling. HepG2 CAGA-GFP TGF-b/SMAD3 reporter, GFP fluorescence, 18 h; TGF-beta stimulated, 500 pg/mL final. Potency, µM (top dose mostly 46.1 µM), hits mostly inhibitors. 1.2% of 410,000 active. AID 588855; note: nearly all actives have a fitted effect of over 65% in size
#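 Per well, imaged GFP fluorescence of HEPG2 CAGA-GFP cells gives the signal; cells get compound, then TGF-beta (500 pg/mL final), 18 h at 37 degrees C; %Activity versus -TGF-beta and +DMSO controls.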
# 12-LOX inh = inhibitors of human 12S-lipoxygenase ALOX12; purified 12hLO, xylenol orange hydroperoxide absorbance; P18054; Potency, µM (top dose mostly 108 µM), most hits filed as inhibitors; 1.1% of 580,000 active
# Target sequence (P18054 whole entry, looked up): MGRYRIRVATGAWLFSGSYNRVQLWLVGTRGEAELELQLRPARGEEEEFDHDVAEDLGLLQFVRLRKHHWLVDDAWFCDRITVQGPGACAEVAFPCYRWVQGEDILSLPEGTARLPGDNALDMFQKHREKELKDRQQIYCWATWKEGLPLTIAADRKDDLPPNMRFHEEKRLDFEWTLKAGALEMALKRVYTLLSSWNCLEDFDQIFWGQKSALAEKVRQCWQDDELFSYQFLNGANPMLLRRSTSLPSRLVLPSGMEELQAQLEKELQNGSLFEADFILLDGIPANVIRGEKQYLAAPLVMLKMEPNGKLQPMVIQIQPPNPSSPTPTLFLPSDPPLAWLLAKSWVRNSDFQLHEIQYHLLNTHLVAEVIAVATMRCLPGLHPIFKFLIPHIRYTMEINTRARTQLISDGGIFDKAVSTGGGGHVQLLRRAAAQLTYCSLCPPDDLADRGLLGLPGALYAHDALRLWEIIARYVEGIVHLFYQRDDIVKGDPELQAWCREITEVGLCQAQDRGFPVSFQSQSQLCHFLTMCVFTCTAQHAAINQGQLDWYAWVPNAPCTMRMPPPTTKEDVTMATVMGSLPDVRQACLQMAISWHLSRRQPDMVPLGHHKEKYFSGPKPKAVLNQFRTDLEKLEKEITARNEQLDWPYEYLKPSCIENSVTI
#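 Hydroperoxide product was detected by ferrous iron/xylenol orange as the 573 to 405 nm absorbance ratio. Arachidonic acid at 40 uM (final) was turned over for 30 min at room temperature by 150 nM human 12hLO, pH 7.0 Hepes buffer, after 15 min compound preincubation.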
# ATXN2 expr inh = ATXN2 expression inhibition. HEK-293 ATXN2-luciferase reporter, luminescence, 24 h. Potency, µM (titrated, usually from 57 µM), actives largely listed as inhibitors. 0.72% of 360,000 active. AID 1745845; note: nearly all actives have a fitted effect of over 55% in size
#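 ATXN2-luciferase reporter cells (luciferase flanked by upstream and downstream ATXN2 gene portions) were treated 24 h at 37 °C with compounds at up to 57 uM. SteadyGlo luminescence gave expression; GF-AFC fluorescence gave viability.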
# HepG2 viability = counter-screen for TGF-b inhibitors: cytotoxicity in HepG2 cells; HepG2 CAGA-GFP viability, ATP luminescence, 18 h; Potency, µM (highest dose often 46.1 µM), actives largely listed as cytotoxic; 0.76% of 410,000 active; AID 588856
#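 CellTiter-Glo luminescence gave cytotoxicity after 18 hours at 37 degrees C. The cells were HepG2 CAGA-GFP in 1% FBS DMEM, stimulated with 500 pg/mL TGF-beta after compound addition. %Activity was normalised to no-cell wells (complete cell-killing) and DMSO (no toxicity), and curves were fitted and classified.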
# A number is an active result; 0 = inactive; ? = inconclusive; - = no result given; ! = a repeat was not active; [ ] = remark or other dose. Hits are enriched below; roughly 2.7% of the tested compounds scored in any of these assays. Calls come from the whole dose curve; as a rule, active = well fitted curve in the direction sought with a large enough effect; inconclusive = small, poorly fitted or top-dose-only effect, or another doubt; inactive = no such curve, though single readings can be large; an effect the other way counts as inactive or inconclusive.
SMILES,ATXN viability,TGFb inhibitor,12-LOX inh,ATXN2 expr inh,HepG2 viability
CCCCCCCCCCOC(=O)C[N+](C)(C)Cc1ccccc1,-,-,44.7µM,-,-
Cc1ccc(Nc2nc(NCCO)c3ccccc3n2)cc1C,0,14µM,?,0,0
CCC(CO)Oc1cc(NCc2ccc(C(C)(C)C)cc2)c2ncn(C(C)C)c2c1 (centres undefined),32µM,?,0,?,0
Cc1ccccc1C(=O)N1CCC2(CC1)OCC(C(=O)N1CCCC1)N2C(=O)c1ccc(F)cc1 (centres undefined),-,-,0,-,-
O=C1C(Cl)=C(NC(=O)c2ccccc2)C(=O)C(Cl)=C1NC(=O)c1ccccc1,?,11.2µM,?,?,0
COc1cccc(NC(=O)N[C@H]2C[C@@H](c3nc(C)no3)N(C)C2)c1,-,-,0,-,-
CCCCNC(=O)C12CC3CC(CC(C3)C1)C2,-,-,0,-,-
CCOC(=O)c1c(NC(=O)c2noc3c2CC(C)CC3)sc(C)c1C (centres undefined),-,-,0,-,-
O=C(CSCc1ccc(F)cc1Br)Nc1ccc2c(c1)OCCO2,-,-,0,-,-
Cc1cc(C)nc(SCC(=O)Nc2ccccc2C(N)=O)n1,-,-,50µM,-,-
Cc1[nH]n(-c2cccc3ccccc23)c(=O)c1/C=N/NC(=O)c1cccc([N+](=O)[O-])c1,?,0,45µM,20µM,0
CCOC(=O)/C(=C\c1ccc(OC(F)F)cc1)C1=Nn2c(nnc2-c2ccc(Cl)cc2)SC1,?,4µM,-,?,2.5µM
O=Cc1cc(Cl)ccc1OCCN1CCC(Cc2ccccc2)CC1,0,?,2.2µM,0,0
CCN1C(=O)S/C(=C/c2ccc(Sc3nc4ccccc4[nH]3)o2)C1=O,?,13µM,0,?,0
Cc1ccc(S(=O)(=O)N2CCN(C(=O)c3ccco3)CC2)c(C)c1,?,0,0,0,0
CCN(CC)CCNc1ccc(C)c2sc3ccc(O)cc3c(=O)c12,-,?,?,?,14.1µM
Cc1ccc2oc(-c3cccc(F)c3)cc(=O)c2c1,-,-,0,-,-
O=C(NC(=S)NC(CO)Cc1ccccc1)c1ccc(F)cc1 (centres undefined),0,0,39.8µM,0,0
CNC(=O)c1cc2cc(-c3c(C)noc3C)nc(-c3ccccc3C)c2o1,-,-,0,-,-
Cc1[nH]n2c(=O)cc(-c3ccc(Cl)cc3)nc2c1-c1ccccc1,0,10µM,40µM,3.5µM,0
O=C(Nc1ccc(Cl)c(Cl)c1)c1n[nH]c(=O)c2ccccc12,-,-,0,-,-
O=C(Oc1ccc2ccccc2c1)C1(c2ccccc2)CC1,-,-,0,-,-
Cc1cccc(Cn2c(NCCc3ccccc3)nc3c2c(=O)[nH]c(=O)n3C)c1,-,-,0,-,-
COc1ccc(C(=O)NC(=S)NNC(=O)c2cccc(C)c2)cc1,0,0,?,?,0
O=C(Nc1nc2cc3c(cc2s1)OCCO3)C1=COCCO1,0,0,?,?,8.9µM
SMILES,ATXN viability,TGFb inhibitor,12-LOX inh,ATXN2 expr inh,HepG2 viability
COc1cccc(NC(=O)c2nn(-c3cccc(OC)c3)c(=O)c3ccccc23)c1,-,-,0,-,-
Cc1ccc([C@H]2C[C@@H](O)[C@H](n3cc(-c4ccc(F)cc4)nn3)CN2C(=O)C2CCCCC2)cc1,-,13µM,0,?,0
O=C(c1cccc(C(F)(F)F)c1)N1CCCN(C2CC2)CC1,-,-,0,-,-
NC(Cc1ccc(C(F)(F)F)cc1)c1csc(Nc2ccccn2)n1 (centres undefined),?,0,0,0,0
Nc1nc2c(ncn2COC(CO)CO)c(=O)[nH]1,0,0,0,24µM!,0
OCCC1CN(Cc2c(O)ccc3ccccc23)CCN1CCc1ccccc1 (centres undefined),0,0,7.08µM,0,0
C=C1[C@@H](O)CN(Cc2ccc(OC)cc2)S1(=O)=O,-,?,-,-,0
CSc1ccc(/C=C2\CS(=O)(=O)c3c(F)cccc3C2=O)cc1,-,-,0,-,-
CCOc1cc(CNC(=O)c2ncoc2-c2ccc(OC)cc2)ccc1OC,-,-,0,-,-
CCC(=O)N1CCN(c2ccc(NC(=S)NC(=O)COc3ccccc3)cc2)CC1,0,0,0,-,0
Cc1ccc(S(=O)(=O)N2CCC(c3nnc(-c4cccc(C)c4)o3)CC2)cc1,7.9µM,?,?,5.6µM,0
COc1cccc(CN2CCCC3(Cc4ccccc4CNC3=O)C2)c1 (centres undefined),-,-,0[6.33 µM],-,-
CCOC(=O)c1c(C)[nH]c(C(=O)OCC(=O)Nc2sccc2C(N)=O)c1C,13µM,0,?,?,0
CCCCOc1ccc2c(C)c(C)c(=O)oc2c1C,-,-,0,-,-
COc1cccc(-c2cnc3c(NC=O)cc(-c4cc(C)c(O)c(C)c4)cn23)c1,?,0,?,?,0
COc1ccc(OC)c(-n2c(-c3ccc(F)cc3)cn3c4c(=O)[nH]c(=O)n(C)c4nc23)c1,-,-,0,-,-
COc1cc(NS(C)(=O)=O)ccc1Nc1c2ccccc2nc2ccccc12,?,?,?,0.25µM,0
NC(=O)c1nn(CC(=O)NCc2ccc(F)cc2)c(=O)c2ccccc12,-,-,0,-,-
COc1cc(-c2noc(-c3ccc(S(=O)(=O)N4CCOCC4)o3)n2)ccc1OC(C)C,-,-,0,-,-
CC1(C)COCN1S(=O)(=O)c1ccc(C(=O)Nc2nnc(-c3ccc(Cl)s3)o2)cc1,?,0,-,7.9µM,0
CCN(c1ccccc1)S(=O)(=O)c1ccc2[nH]cc(C(=O)NC3CCCCC3)c(=O)c2c1,?,7.9µM,?,?,0
CN(C)CCCN(C(=O)c1ccc(C(=O)c2ccccc2)cc1)c1nc2cc3c(cc2s1)OCO3,?,?,0,?,11µM
CSc1oc(-c2ccc(F)cc2)nc1S(=O)(=O)c1ccc(Br)cc1,0,0,0,0,0
O=C(CCN1CCC(c2ccccc2)C1)c1ccco1 (centres undefined),-,-,0,-,-
CN(C)c1ccc(C(=O)Nc2cnc3ccccc3c2)cc1,-,-,39.8µM,-,-
SMILES,ATXN viability,TGFb inhibitor,12-LOX inh,ATXN2 expr inh,HepG2 viability
O=C(Oc1cccc2ccccc12)c1ccco1,0,0,0,0,0
NC(CCc1ccccc1)c1csc(Nc2ccc(C(=O)c3ccccc3)cc2)n1 (centres undefined),?,?,?,?,15.8µM
O=C(CNC(=O)C1COc2ccccc2O1)N/N=C/c1ccc(O)cc1O (centres undefined),0,?,0,12.6µM,0
C/C(=N/NC(=O)c1cccs1)c1ccc2ccccc2c1,-,-,0,-,-
C=CCc1ccccc1OCC(O)CN1CCN(c2ccc(C)cc2)CC1 (centres undefined),0,?,0.56µM,?,0
O=C(CCN1CCC(c2ccccc2)C1)c1ccccc1 (centres undefined),0,?,?,0,0
COc1coc(C(O)CN)cc1=O (centres undefined),0,0,0,0,0
CC1CN(C(=O)COC(=O)c2ccc(N)c([N+](=O)[O-])c2)CC(C)O1 (centres undefined),?,0,0,0,0
CCCCCCCn1c(=O)c(C(=O)OC)c(N)c2ccccc21,?,13µM,0,?,0
